The values below come from the supplement of paper PMC9446081.

SMILES strings stand for the structures. ± gives the standard deviation of the averaged measurements.

The test concerns DNA gyrase. In words: relative enzymatic activity vs untreated control (fraction); higher = less inhibition. The conditions noted are these: 100 µM; incubation time: 2 h at 37 C. The procedure: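 In vitro enzymatic inhibition assays (ProFoldin kits) for 12 purified essential E. coli enzymes or complexes, each treated with 218 active antibacterial compounds at 100 µM for 2 h at 37°C. Read-outs were fluorescence or absorbance (phosphate detection, dye binding), converted to activity via standard curves and expressed relative to untreated DMSO controls.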
`Cc1c(N)nc([C@H](CC(N)=O)NC[C@@H](N)C(N)=O)nc1C(=O)N[C@H](C(=O)N[C@@H](C)[C@H](O)[C@@H](C)C(=O)N[C@@H](C(=O)NCCc1nc(-c2nc(C(=O)NCCC[S+](C)C)cs2)cs1)[C@@H](C)O)[C@@H](O[C@H]1O[C@H](CO)[C@H](O)[C@@H](O)[C@H]1O[C@H]1O[C@H](CO)[C@@H](O)[C@H](OC(N)=O)[C@@H]1O)c1cnc[nH]1` displayed a relative enzymatic activity of 0.0494 ± 0.07. `CN(C)[C@@H]1C(=O)[C@@H](C(N)=O)C(=O)[C@@]2(O)C(=O)[C@H]3C(=O)c4c(O)ccc(Cl)c4[C@@](C)(O)[C@H]3C[C@@H]12` displayed a relative enzymatic activity of 0.69 ± 0.15.

Turning to `O=S(=O)(O)O.Oc1cccc2cccnc12`, the relative enzymatic activity was 0.857 ± 0.31.

`CC(=O)Oc1ccc(Cl)c2cccnc12`: the relative enzymatic activity is 0.756 ± 0.36. For `CN(C)[C@@H]1C(=O)C(C(N)=O)=C(O)[C@@]2(O)C(O)=C3C(=O)c4c(O)cccc4[C@](C)(O)[C@H]3C[C@@H]12`, the relative enzymatic activity is 1.15 ± 0.25. With `Cc1c(N)nc([C@H](CC(N)=O)NC[C@@H](N)C(N)=O)nc1C(=O)N[C@H](C(=O)N[C@@H](C)[C@H](O)[C@@H](C)C(=O)N[C@@H](C(=O)NCCc1nc(-c2nc(C(=O)NCCC[S+](C)C)cs2)cs1)[C@@H](C)O)[C@@H](O[C@H]1O[C@H](CO)[C@H](O)[C@@H](O)[C@H]1O[C@H]1O[C@H](CO)[C@@H](O)[C@H](OC(N)=O)[C@@H]1O)c1c[nH]cn1`, the relative enzymatic activity was determined as 0.0451 ± 0.064. Regarding `Oc1cc(Cl)ccc1Oc1ccc(Cl)cc1Cl`, the relative enzymatic activity is 1.04 ± 0.057. `O=[N+]([O-])C(Br)(CO)CO` had a relative enzymatic activity of 0.108 ± 0.15. The molecule `CCCCCCCCCCCCCCCC[n+]1ccccc1` registered a relative enzymatic activity of 1.17 ± 0.056.

`Cn1ncnc2c(=O)n(C)c(=O)nc1-2` had a relative enzymatic activity of 0.373 ± 0.21. Consider `COP(=S)(OC)Oc1cc(Cl)c(Cl)cc1Cl`, for which the relative enzymatic activity amounted to 1.01 ± 0.21. `CC(=O)[O][Hg][c]1ccccc1` yielded a relative enzymatic activity of 0.0283 ± 0.04.

Molecule `O=[N+]([O-])c1ccc(N(CCO)CCO)c2c1no[n+]2[O-]` returned a relative enzymatic activity of 1.22 ± 0.18. Turning to `CCCCCCCCCCCCCCCC[N+](C)(C)C.[Br-]`, the relative enzymatic activity is 1.21 ± 0.19.

In turn, `O=C1C=C2C(=CCOC2O)O1` (centres undefined) came in with a relative enzymatic activity of 0.0893 ± 0.13.

The molecule `CN[C@H]1C[C@@H](N)[C@H](O)[C@@H](O[C@@H]2O[C@H](CO)[C@H](O)[C@@H]3O[C@@]4(O[C@H]23)O[C@H]([C@@H](N)CO)[C@H](O)[C@H](O)[C@H]4O)[C@@H]1O` yielded a relative enzymatic activity of 0.984 ± 0.14.

`CN1C(=O)[C@]23CC4=CC=C[C@H](O)[C@H]4N2C(=O)[C@@]1(CO)SS3`: the relative enzymatic activity came out at 0.669 ± 0.11. In turn, `Cc1nc2c(=O)n(C)c(=O)nc-2n(C)n1` yielded a relative enzymatic activity of 0.498 ± 0.2. Regarding `[O-][n+]1ccccc1[S][Zn][S]c1cccc[n+]1[O-]`, the relative enzymatic activity came to 0.849 ± 0.41.

`CCCCCCCCCCCCCCCC[n+]1ccccc1.[Cl-]` registered a relative enzymatic activity of 1.22 ± 0.054.

On to `CNC1C(O)C(OC2C(N)CC(N)C(OC3OC(C(C)O)C(O)C(O)C3N)C2O)OCC1(C)O` (centres undefined), for which the relative enzymatic activity amounted to 1.19 ± 0.12. The molecule `CCn1cc(C(=O)[O-])c(=O)c2cc3c(cc21)OCO3.[K+]` showed a relative enzymatic activity of 0.128 ± 0.074. `CN(C)[C@@H]1C(=O)[C@H](C(N)=O)C(=O)[C@@]2(O)C(=O)[C@@H]3C(=O)c4c(O)cccc4[C@@](C)(O)[C@H]3C[C@@H]12` returned a relative enzymatic activity of 0.891 ± 0.31. `C[CH2][Hg][S]c1ccccc1C(=O)[O-].[Na+]`: the relative enzymatic activity came out at 0.069 ± 0.018.
